Measurements reported in the supplement of paper PMC10849652.
The full data set covers some 7,900 targets. This sample favours those with a hit. About 0.6% of all pairs of compound and target were hits. Unmarked numbers belong to inactive results.

Assays:
Experiment in all cases: log2 fold change, soluble protein after heating vs DMSO (PISA); higher = thermal stabilisation; K562 cells, 10 uM, 30 min; active = over 0.2 and 3.5 SD of the protein, either way, in both replicates (recomputed)
[1] = compound: CS(=O)(=O)c1ccc(-c2cnc(N)c(C(=O)Nc3ccccc3)n2)cc1
In short: (§1)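 Values are thermal stability changes relative to control samples and are taken from duplicates. They are stated as log2 fold changes. Before quantification by TMTpro 16plex LC-MS/MS with equalised channel sums, K562 cells at 2×10^6 cells/mL were treated with 10 μM compound for 30 min, heated in aliquots for 3 min across 48°C-58°C, pooled, extracted in PBS with 0.5% NP-40 at 4°C, and centrifuged at 21,000xg for 90 min to give the soluble supernatant.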

crizotinib = compound: C[C@@H](Oc1cc(-c2cnn(C3CCNCC3)c2)cnc1N)c1c(Cl)ccc(F)c1Cl [crizotinib]
In short: as §1

[2] = compound: C[C@@H]1COCCN1C2=NC(=NC(=C2)C3(CC3)S(=O)(=O)C)C4=C5C=CNC5=CC=C4
In short: as §1

[3] = compound: C[C@H](C1=CC=C(C=C1)C(=O)NC2=C3C=CNC3=NC=C2)N
In short: as §1

duvelisib = compound: C[C@H](Nc1ncnc2nc[nH]c12)c1cc2cccc(Cl)c2c(=O)n1-c1ccccc1 [duvelisib]
In short: as §1

gandotinib = compound: Cc1cc(Nc2cc(CN3CCOCC3)c3nc(C)c(Cc4ccc(Cl)cc4F)n3n2)n[nH]1 [gandotinib]
In short: as §1

tozasertib = compound: Cc1cc(Nc2cc(N3CCN(C)CC3)nc(Sc3ccc(NC(=O)C4CC4)cc3)n2)n[nH]1 [tozasertib]
In short: as §1

[4] = compound: Cc1cc(SCc2sc(-c3ccc(C(F)(F)F)cc3)nc2C)ccc1OCC(=O)O
In short: as §1

doramapimod = compound: Cc1ccc(-n2nc(C(C)(C)C)cc2NC(=O)Nc2ccc(OCCN3CCOCC3)c3ccccc23)cc1 [doramapimod]
In short: as §1

ispinesib = compound: Cc1ccc(C(=O)N(CCCN)[C@@H](c2nc3cc(Cl)ccc3c(=O)n2Cc2ccccc2)C(C)C)cc1 [ispinesib]
In short: as §1

Sequence of UniProt Q8NEW0 (Q8NEW0 whole entry, looked up): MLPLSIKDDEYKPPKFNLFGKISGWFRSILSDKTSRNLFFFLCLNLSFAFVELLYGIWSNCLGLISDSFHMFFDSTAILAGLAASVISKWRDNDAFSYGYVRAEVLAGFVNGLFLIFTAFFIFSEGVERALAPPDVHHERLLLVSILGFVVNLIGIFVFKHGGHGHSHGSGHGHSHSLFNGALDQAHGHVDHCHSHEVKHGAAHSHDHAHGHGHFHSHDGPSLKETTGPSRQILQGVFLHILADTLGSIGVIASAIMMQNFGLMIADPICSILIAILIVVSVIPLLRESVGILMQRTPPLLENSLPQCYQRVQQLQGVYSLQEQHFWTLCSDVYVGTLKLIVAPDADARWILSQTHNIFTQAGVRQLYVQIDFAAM
Sequence of UniProt Q8N1F8 (Q8N1F8 whole entry, looked up): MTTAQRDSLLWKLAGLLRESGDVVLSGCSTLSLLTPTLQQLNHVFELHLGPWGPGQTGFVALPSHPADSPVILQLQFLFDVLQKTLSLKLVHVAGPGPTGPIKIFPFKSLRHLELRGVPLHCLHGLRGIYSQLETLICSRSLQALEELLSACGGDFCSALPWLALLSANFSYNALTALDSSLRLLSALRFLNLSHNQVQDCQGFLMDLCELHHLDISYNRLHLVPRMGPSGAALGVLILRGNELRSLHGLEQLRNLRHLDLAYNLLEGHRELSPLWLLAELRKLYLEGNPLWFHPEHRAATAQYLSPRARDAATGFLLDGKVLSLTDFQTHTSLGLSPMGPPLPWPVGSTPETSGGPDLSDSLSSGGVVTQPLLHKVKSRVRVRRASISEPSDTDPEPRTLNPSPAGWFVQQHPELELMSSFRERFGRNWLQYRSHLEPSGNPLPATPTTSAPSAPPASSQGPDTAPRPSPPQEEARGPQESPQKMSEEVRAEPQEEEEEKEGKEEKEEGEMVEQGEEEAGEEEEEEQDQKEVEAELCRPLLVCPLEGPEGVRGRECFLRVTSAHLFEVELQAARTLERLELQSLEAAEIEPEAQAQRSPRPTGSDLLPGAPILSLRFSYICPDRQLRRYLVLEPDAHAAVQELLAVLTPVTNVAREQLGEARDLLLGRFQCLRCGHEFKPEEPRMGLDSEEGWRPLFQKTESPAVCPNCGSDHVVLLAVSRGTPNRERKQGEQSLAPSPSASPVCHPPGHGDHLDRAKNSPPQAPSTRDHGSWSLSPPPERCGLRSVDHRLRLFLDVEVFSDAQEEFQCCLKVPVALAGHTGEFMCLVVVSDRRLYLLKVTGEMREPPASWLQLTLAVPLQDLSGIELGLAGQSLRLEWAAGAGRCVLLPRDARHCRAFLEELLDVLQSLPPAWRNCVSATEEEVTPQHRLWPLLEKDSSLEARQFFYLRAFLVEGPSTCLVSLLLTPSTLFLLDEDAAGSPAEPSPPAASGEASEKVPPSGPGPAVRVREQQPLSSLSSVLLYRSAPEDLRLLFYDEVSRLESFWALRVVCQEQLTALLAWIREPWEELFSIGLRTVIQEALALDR
Sequence of UniProt Q15005 (Q15005 whole entry, looked up): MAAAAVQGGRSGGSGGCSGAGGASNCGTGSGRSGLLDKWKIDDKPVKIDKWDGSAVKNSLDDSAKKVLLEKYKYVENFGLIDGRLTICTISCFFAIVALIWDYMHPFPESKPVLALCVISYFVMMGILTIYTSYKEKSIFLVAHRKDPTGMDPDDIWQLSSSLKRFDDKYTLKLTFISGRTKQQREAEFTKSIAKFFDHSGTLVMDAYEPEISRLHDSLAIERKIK
Sequence of UniProt Q9Y4R8 (Q9Y4R8 whole entry, looked up): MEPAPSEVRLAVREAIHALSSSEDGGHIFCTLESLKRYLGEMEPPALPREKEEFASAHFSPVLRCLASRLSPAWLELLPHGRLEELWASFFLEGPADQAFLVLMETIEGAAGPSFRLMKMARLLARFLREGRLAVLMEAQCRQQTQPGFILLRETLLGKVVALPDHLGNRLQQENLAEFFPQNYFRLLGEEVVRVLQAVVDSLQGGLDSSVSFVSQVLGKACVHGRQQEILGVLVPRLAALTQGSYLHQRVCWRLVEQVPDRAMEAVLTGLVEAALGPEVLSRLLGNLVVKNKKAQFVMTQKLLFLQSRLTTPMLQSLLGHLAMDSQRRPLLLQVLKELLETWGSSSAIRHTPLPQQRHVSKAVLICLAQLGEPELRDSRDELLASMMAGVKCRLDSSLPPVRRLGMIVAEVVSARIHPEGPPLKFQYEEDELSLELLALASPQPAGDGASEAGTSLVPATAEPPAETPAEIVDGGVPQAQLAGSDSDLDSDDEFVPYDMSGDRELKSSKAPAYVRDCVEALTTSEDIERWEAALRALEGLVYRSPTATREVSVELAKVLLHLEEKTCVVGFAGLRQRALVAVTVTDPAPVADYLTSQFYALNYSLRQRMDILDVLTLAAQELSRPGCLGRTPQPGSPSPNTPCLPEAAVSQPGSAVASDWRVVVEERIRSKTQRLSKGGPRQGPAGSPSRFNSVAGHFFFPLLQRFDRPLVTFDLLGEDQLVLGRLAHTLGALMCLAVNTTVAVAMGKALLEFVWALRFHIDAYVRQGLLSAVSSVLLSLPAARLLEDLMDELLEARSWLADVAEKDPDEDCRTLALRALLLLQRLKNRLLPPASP
Sequence of UniProt O14975 (O14975 whole entry, looked up): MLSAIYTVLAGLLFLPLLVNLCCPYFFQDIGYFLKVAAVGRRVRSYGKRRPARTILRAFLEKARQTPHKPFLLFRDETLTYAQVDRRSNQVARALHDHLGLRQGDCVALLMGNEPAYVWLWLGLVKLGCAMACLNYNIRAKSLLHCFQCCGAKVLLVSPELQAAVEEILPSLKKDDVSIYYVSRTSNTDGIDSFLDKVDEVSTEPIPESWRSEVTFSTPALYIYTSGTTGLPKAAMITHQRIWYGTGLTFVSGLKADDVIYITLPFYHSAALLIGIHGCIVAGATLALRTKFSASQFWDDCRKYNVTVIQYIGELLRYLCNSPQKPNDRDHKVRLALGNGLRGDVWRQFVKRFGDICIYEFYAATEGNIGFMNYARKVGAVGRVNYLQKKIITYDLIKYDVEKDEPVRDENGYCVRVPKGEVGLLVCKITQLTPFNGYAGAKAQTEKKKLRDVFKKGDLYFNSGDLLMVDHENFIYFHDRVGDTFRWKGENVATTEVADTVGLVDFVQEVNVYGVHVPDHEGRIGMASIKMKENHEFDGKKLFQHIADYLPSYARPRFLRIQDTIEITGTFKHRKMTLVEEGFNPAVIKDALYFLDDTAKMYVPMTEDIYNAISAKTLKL
Sequence of UniProt O14776 (O14776 whole entry, looked up): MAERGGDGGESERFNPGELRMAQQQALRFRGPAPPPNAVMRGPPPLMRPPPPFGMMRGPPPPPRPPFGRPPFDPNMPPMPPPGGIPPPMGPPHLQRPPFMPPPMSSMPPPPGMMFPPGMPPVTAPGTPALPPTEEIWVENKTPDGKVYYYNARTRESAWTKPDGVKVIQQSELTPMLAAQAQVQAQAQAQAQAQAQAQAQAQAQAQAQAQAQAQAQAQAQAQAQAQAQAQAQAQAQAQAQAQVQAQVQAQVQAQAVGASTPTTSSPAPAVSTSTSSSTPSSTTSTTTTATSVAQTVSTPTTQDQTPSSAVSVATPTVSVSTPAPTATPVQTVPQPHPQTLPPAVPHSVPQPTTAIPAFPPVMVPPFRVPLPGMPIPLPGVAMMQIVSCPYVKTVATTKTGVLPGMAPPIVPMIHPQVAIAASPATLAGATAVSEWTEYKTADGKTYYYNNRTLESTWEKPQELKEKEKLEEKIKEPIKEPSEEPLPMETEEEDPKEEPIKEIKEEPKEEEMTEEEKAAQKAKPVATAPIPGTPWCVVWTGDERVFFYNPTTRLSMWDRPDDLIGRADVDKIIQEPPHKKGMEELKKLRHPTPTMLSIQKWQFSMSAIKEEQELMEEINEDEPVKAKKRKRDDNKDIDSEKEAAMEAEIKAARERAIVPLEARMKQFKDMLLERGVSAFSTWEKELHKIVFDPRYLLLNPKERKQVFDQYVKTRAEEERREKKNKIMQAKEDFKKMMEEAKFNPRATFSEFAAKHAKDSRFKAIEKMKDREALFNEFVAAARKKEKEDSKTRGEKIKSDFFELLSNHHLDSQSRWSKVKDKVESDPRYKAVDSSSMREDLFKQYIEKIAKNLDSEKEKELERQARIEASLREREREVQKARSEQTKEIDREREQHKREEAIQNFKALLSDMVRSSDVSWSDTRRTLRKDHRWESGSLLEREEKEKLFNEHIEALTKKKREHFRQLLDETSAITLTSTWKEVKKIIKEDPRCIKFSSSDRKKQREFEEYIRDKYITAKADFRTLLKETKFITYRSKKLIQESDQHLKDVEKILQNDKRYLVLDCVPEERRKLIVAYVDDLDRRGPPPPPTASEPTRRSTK
Sequence of UniProt Q8WXA9 (Q8WXA9 whole entry, looked up): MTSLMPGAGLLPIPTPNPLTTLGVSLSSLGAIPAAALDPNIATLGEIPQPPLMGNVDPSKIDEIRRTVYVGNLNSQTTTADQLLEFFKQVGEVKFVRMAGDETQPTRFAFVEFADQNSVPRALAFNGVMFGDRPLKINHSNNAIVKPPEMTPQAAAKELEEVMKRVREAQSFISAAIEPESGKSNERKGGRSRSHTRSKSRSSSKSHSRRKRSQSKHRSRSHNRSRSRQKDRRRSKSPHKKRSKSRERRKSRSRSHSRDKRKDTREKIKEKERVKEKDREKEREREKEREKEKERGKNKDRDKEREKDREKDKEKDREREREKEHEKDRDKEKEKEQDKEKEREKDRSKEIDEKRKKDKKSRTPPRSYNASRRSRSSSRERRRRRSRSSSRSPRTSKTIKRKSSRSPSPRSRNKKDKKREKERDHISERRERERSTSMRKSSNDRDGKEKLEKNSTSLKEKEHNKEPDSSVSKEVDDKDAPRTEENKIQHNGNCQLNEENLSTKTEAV
Sequence of UniProt Q9BVV7 (Q9BVV7 whole entry, looked up): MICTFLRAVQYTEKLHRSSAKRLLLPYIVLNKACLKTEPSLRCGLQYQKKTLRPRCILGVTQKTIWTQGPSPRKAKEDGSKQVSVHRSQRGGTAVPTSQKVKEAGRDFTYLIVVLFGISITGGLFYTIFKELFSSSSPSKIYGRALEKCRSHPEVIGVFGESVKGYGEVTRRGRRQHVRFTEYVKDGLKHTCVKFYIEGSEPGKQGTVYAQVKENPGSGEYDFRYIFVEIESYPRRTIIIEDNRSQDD

| Target | log2 fold change [1] | log2 fold change (crizotinib) | log2 fold change [2] | log2 fold change [3] | log2 fold change (duvelisib) | log2 fold change (gandotinib) | log2 fold change (tozasertib) | log2 fold change [4] | log2 fold change (doramapimod) | log2 fold change (ispinesib) |
| --- | --- | --- | --- | --- | --- | --- | --- | --- | --- | --- |
| TELO2 (UniProt Q9Y4R8) | -0.022 | -0.055 | 0.013 | 0.233 | -0.055 | -0.198 | 0.013 | 0.176 | 0.094 | -0.136 |
| TATDN2 (UniProt Q93075) | 0.002 | -0.061 | 0.028 | 0.078 | 0.019 | 0.106 | 0.136 | 0.045 | 0.063 |  |
| TIMM44 (UniProt O43615) | -0.028 | -0.207 | 0.056 | -0.015 | 0.085 | -0.258 | -0.038 | 0.091 | -0.035 | -0.128 |
| SLC30A7 (UniProt Q8NEW0) | -0.01 | 0.014 | -0.022 | -0.048 | 0.081 | -0.348 (active) | -0.05 | -0.007 | -0.057 | -0.016 |
| TBC1D15 isoform 3 (UniProt Q8TC07) | -0.012 | -0.275 | -0.032 | 0.036 | -0.031 | -0.191 | 0.061 | 0.064 | 0.017 | -0.154 |
| STARD3NL (UniProt O95772) | -0.011 | -0.448 (active) | 0.055 | -0.067 | 0.111 | -0.14 | 0.03 | -0.058 | 0.063 | -0.256 |
| SNRNP27 (UniProt Q8WVK2) | 0.002 | 0.038 | -0.069 | 0.072 | 0.041 | 0.013 | -0.084 | -0.065 | -0.056 | -0.119 |
| STK38L (UniProt Q9Y2H1) | 0.028 | 0.065 | 0.069 | -0.055 | -0.04 | -0.105 | 0.003 | 0.116 | -0.022 | -0.093 |
| SPCS2 (UniProt Q15005) | 0.032 | 0.001 | 0.02 | -0.036 | 0.035 | -0.007 | -0.015 | -0.013 | 0.047 | 0.085 |
| SNX5 (UniProt Q9Y5X3) | -0.075 | -0.32 (active) | 0.022 | -0.014 | -0.145 | -0.138 | -0.071 | 0.036 | -0.019 | -0.236 |
| SMDT1 (UniProt Q9H4I9) | 0.144 | 0.042 | 0.017 | -0.035 | 0.026 | -0.23 | -0.014 | 0 | 0.054 |  |
| SNX1 (UniProt Q13596) | -0.134 | -0.247 | 0.028 | -0.025 | -0.214 | -0.319 (active) | -0.054 | 0.049 | -0.009 | -0.252 |
| TAOK1 (UniProt Q7L7X3) | -0.002 | -0.035 | 0.011 | -0.08 | -0.012 | -0.029 | -0.027 | 0.023 | 0.021 | -0.001 |
| STARD3 (UniProt Q14849) | 0.017 | -0.36 (active) | 0.194 | -0.043 | 0.065 | 0.098 | -0.06 | -0.015 | 0.043 | -0.559 (active) |
| STK38 (UniProt Q15208) | 0.081 | -0.087 | 0.089 | -0.031 | 0.052 | -0.024 | 0.065 | 0.072 | -0.011 | 0.026 |
| STK39 (UniProt Q9UEW8) | 0.109 | -0.174 | 0.028 | 0.061 | 0.007 | -0.038 | -0.049 | 0.048 | -0.027 | -0.038 |
| SNX12 isoform 1 (UniProt Q9UMY4) | 0.004 | -0.055 | 0.081 | 0.007 | -0.162 | -0.204 | 0.021 | 0.044 | -0.036 | -0.097 |
| SLC27A2 (UniProt O14975) | 0.273 (active) | 0.046 | -0.005 | -0.031 | 0.094 | 0.094 | 0.166 | 0.108 | 0.027 | -0.056 |
| TCERG1 (UniProt O14776) | 0.079 | 0.073 | 0.125 | -0.063 | 0.138 | -0.057 | 0.112 | 0.179 | -0.079 | 0.015 |
| SLC25A42 (UniProt Q86VD7) | -0.054 | 0.028 | 0.015 | -0.055 | 0.005 | 0.09 | -0.021 | -0.003 | -0.004 | 0.054 |
| STXBP5 (UniProt Q5T5C0) | -0.021 | -0.024 | 0.006 | 0.047 | 0.066 | -0.029 | 0.017 | -0.002 | 0.026 | -0.058 |
| SMG1 (UniProt Q96Q15) | 0.04 | 0.012 | -0.083 | 0.016 | 0.02 | -0.024 | -0.013 | 0.098 | 0.051 | 0.033 |
| TARS2 (UniProt Q9BW92) | 0.022 | 0.024 | 0.094 | -0.002 | 0.049 | -0.173 | 0.057 | 0.009 | 0.015 | -0.094 |
| TIMM21 (UniProt Q9BVV7) | 0.02 | -0.01 | 0.042 | -0.029 | 0.009 | 0.04 | 0.017 | 0.033 | 0.02 | -0.229 |
| STK11IP (UniProt Q8N1F8) | -0.21 | -0.869 (active) | -0.078 | -0.124 | -0.089 | -0.002 | -0.042 | 0.021 | 0.006 |  |
| SNX2 (UniProt O60749) | -0.034 | -0.223 | 0.006 | -0.039 | -0.107 | -0.216 | -0.102 | 0.041 | -0.014 | -0.184 |
| SRP72 (UniProt O76094) | 0.021 | -0.121 | -0.017 | 0.167 | -0.004 | -0.08 | 0.068 | 0.154 | 0.051 | -0.185 |
| SREK1 isoform 2 (UniProt Q8WXA9) | 0.317 | -0.05 | -0.005 | -0.345 | 0.026 | 0.014 | 0.003 | 0.105 | -0.027 | 0.059 |
| SUOX (UniProt P51687) | 0.016 | 0.076 | 0.098 | 0.001 | -0.026 | 0.063 | 0.003 | -0.075 | -0.338 | -0.034 |
| SPPL2B (UniProt Q8TCT7) | 0.049 | -0.011 | -0.072 | 0.006 | 0.031 | -0.004 | -0.032 | -0.022 | 0.01 | -0.026 |
